Screens (PubChem BioAssay)
ALOX15B inhib = inhibitors of human 15-lipoxygenase 2 (ALOX15B). Potency, µM (top dose mostly 57.1 µM), most hits filed as inhibitors. 0.56% of 110,000 active. purified 15hLO-2, xylenol orange hydroperoxide absorbance; also: nearly all actives have a fitted effect of over 60% in size
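Screening format was qHTS against 50 nM purified 15hLO-2 in Hepes pH 7.5 with detergent. Activity follows hydroperoxide formation from 45 uM arachidonic acid, measured as 573:405 nm absorbance ratio of the ferric-xylenol orange complex.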
IMPase cell inh = cell-permeable inhibitors of inositol monophosphatase (IMPase); P97697; CHO-M1 cells, IP1 accumulation, HTRF TR-FRET ratio; inhibition (IP1 accumulation), % at 46.1 µM; 120,000 tested, under 10 active; active = well fitted curve in the direction sought with a large enough effect in the signal ratio, not every such curve was filed as active; inconclusive = small, poorly fitted or top-dose-only effect, or a change in a side signal; inactive = no such curve, though single readings can be large or run the other way; the % refers to the signal ratio;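 also: cells stimulated with carbachol in lithium chloride buffer; higher means more IMPase inhibition seen as more IP1 and lower FRET ratio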
Target sequence (P97697 whole entry, looked up): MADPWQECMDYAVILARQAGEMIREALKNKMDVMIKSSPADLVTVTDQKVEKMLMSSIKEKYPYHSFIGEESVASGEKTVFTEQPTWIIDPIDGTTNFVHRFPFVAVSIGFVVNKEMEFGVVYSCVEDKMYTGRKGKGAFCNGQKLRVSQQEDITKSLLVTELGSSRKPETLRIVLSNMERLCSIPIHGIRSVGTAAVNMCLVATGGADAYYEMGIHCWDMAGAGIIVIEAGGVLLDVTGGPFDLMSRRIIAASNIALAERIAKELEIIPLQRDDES
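In this qHTS, compounds (final up to 46 uM) act on CHO-M1 cells that are then activated through the M1 receptor with carbachol, in pH 7.4 buffer containing 50 mM LiCl, for 30 min. IP1 accumulation is quantified by the IP-One immunoassay.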
IMPase Li cell = cell-permeable IMPase inhibitors with lithium potentiation; Potency, µM (highest dose often 59.4 µM), most hits filed as inhibitors; 0.35% of 210,000 active; CHO-M1 cells, IP1 TR-FRET (IP-One), carbachol + lithium;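 also: IP1 builds up when IMPase is blocked and the TR-FRET signal falls; nearly all actives have a fitted effect of over 50% in size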
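Steps: plate 2000 CHO-M1 cells per well and culture 16–30 h; add compound and lithium; incubate 30 min, 37C; add d2-IP1 tracer and Eu cryptate anti-IP1 antibody in lysis buffer; read after 10 min at room temperature.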
HPGD block = blocks human HPGD enzyme activity; P15428; purified HPGD, NADH fluorescence kinetic, PGE2 substrate; 4.3% of 150,000 active; Potency, µM, actives largely listed as inhibitors; active = well fitted inhibition curve with a large enough effect, not every such curve was filed as active; inconclusive = small, poorly fitted or top-dose-only effect, or another doubt; inactive = no such curve, though single readings can be large or run the other way
Target sequence (P15428 whole entry, looked up): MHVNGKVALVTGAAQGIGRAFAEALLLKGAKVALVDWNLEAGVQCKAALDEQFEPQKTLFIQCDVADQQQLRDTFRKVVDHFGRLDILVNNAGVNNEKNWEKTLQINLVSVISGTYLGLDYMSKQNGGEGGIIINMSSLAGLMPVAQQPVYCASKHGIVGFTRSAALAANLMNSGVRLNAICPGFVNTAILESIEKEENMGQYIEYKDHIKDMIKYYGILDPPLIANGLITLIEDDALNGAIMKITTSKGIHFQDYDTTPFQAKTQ
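20 nM HPGD preincubated 15 min at room temperature with compound in 50 mM Tris-HCl pH 8, 0.01% Tween 20. Started with 1 mM NAD+ and 30 uM prostaglandin E2; NADH fluorescence (360/450 nm) read 5 times over 30-s intervals, last minus first.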
12-hLO inh = blocks human 12-lipoxygenase activity. Potency, µM (doses to about 57.1 µM), actives largely listed as inhibitors. P18054. purified 12-hLO, xylenol orange hydroperoxide absorbance. 0.12% of 150,000 active; also: nearly all actives have a fitted effect of over 55% in size
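Purified human 12hLO (150 nM final) was preincubated with compounds for 15 min at room temperature in 25 mM Hepes pH 7.0, 0.01% Triton X-100, then reacted with 40 uM arachidonic acid for 30 min. Hydroperoxide was detected with ferrous iron/xylenol orange.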
PNC assembly inh = perinucleolar compartment assembly inhibition | PC3M PTB-GFP, PNC prevalence imaging, 16 h; active compounds read low | activity change (PNC), negative = inhibition, % at 10 µM | 3.1% of 140,000 active | AID 2417;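 active = readout at or below -70, meaning at least 70% loss of cells showing the perinucleolar compartment, a nuclear body marking cancer cells; inconclusive = readout between -30 and a set limit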
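Compounds are pinned in duplicate onto adhered PC3M cells stably expressing GFP-tagged PTB and incubated 16 h at 37 C. Cells are then fixed, nuclei stained with Hoechst, and PNC-positive cells counted.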
Numbers stand for hits; 0 = inactive; ? = inconclusive; - = not tested or not shown; [ ] = another dose, or the depositor's remark. Hits are enriched below; roughly 5.4% of the tested compounds scored in any of these assays. Unless noted, calls follow the shape of the dose curve; as a rule, active = well fitted curve in the direction sought with a large enough effect; inconclusive = small, poorly fitted or top-dose-only effect, or another doubt; inactive = no such curve, though single readings can be large; an effect the other way counts as inactive or inconclusive.

SMILES	ALOX15B inhib	IMPase cell inh	IMPase Li cell	HPGD block	12-hLO inh	PNC assembly inh
O=C1c2ccccc2C(=O)c2c1ccc1c(=O)n(C3CCCCC3)[nH]c21	-	0	0	14.1µM	0	0
Cc1cccc(CNc2ncncc2-c2ccc(C(=O)N(C)C)cc2)c1	0	-	0	-	-	-
CCc1ccccc1NC(=O)c1nc2nc(C)cc(C(F)F)n2n1	-	0	-	-	-	-
Cc1ccc2oc3c(c(=O)c2c1)C(c1ccc(OCC(N)=O)cc1)N(Cc1ccc2c(c1)OCO2)C3=O (centres undefined)	-	0	-	-	-	-
O=C(Nc1ccccc1-c1nc2ccccc2[nH]1)c1ccc(S(=O)(=O)N2CCCCC2)cc1	0	0	0	?	0	0
COC(=O)CC[C@@H](C)C1CC[C@H]2[C@H]3CC[C@H]4C[C@@H]5CCC4(C)[C@@]3(O5)[C@@H](Br)[C@@H](Br)[C@@]12C (some centres undefined)	-	-	0	0	-	-
CCc1cccc(CC)c1-n1c(SCC(=O)c2c(N)n(C)c(=O)n(C)c2=O)nnc1-c1cccnc1	-	-	?	0	0	-134
Cc1nc2ccc(NC(=O)c3ccc(Cl)c([N+](=O)[O-])c3)cc2s1	-	0	0	0	0	0
N#Cc1cccc(-c2nc(N3CCNCC3)c3ccccc3n2)c1	0	-	0	0	0	-
COc1cccc([C@@H]2Oc3ccc(OC)cc3C(=O)[C@H]2OC(=O)N[C@H]2CCCc3ccccc32)c1	-	-	0	0	-	-
CCOC(=O)c1c(NC(=O)CSc2nnc(-c3ccccc3)n2CC)sc(C(C)=O)c1C	0	0	0	20µM	0	?
O=C1c2cccc3c(Nc4ccccc4Cl)c([N+](=O)[O-])cc(c23)C(=O)N1CCO	0	0	0	1.4µM	0	0
N#C/C(=C\c1cccc(OC(=O)c2cccs2)c1)C(N)=O	-	-	0	25µM	0	?
S=c1[nH]nc(-c2ccccn2)n1/N=C/c1cccc(Cl)c1	-	-	0	-	-	-
Cc1cc(C)n(-c2nc3ccccc3c3nc(C)nn23)n1	0	0	0	0	0	0
COCCCNC(=O)c1ccc(N(C)S(=O)(=O)c2ccc(OC)cc2)cc1	0	0	0	1.1µM	0	?
N#CCCN1CCN(C(=S)c2ccc(-c3cccc(Cl)c3)o2)CC1	?	0	0	28µM	0	0
Cc1ccc2nc(Nc3ccccc3)c(/C=N/O)c(=O)n2c1	-	0	0	11µM	0	-100
COc1ccc(/C=C/C(=O)c2ccc(NC(=O)c3cccs3)cc2)cc1OC	0[11.4 µM]	0[1.84 µM]	0	0	0	-83
Clc1ccccc1CSc1nnc(-c2ccncc2)o1	0	0	0	0	0	0
O=C(Cn1nc(C(F)(F)F)c2c1CCCC2)Nc1ccc(F)c(Cl)c1	-	0	-	-	-	-
O=C(CNS(=O)(=O)c1ccccc1)NCC(=O)OCc1ccc(C(=O)c2ccccc2)cc1	-	-	0	20µM	0	0
Cc1ccc(-n2c(C)cc(C(=O)CN3CCCCC3)c2C)cc1	-	-	0	13µM	0	?
O=C(NCCc1ccccc1)c1ccc(Cl)nc1	-	0	0	0	0	-100
CC(CSc1nc2ccccc2s1)Cn1c(N2CCCC2)nc2c1c(=O)[nH]c(=O)n2C (centres undefined)	0	0	0	22µM	0	0
SMILES	ALOX15B inhib	IMPase cell inh	IMPase Li cell	HPGD block	12-hLO inh	PNC assembly inh
Cc1ccc(-c2c(C)n([O-])c3c([n+]2=O)CCCCC3)cc1	-	-	0	0	0	-114
O=C(Nc1ccc(N2CCCCC2)cc1)c1ccc(F)cc1	0[2.29 µM]	0	0	0	0	?
Clc1ccc(-c2nnc3n2CCCC3)cc1	0	0	0	0	0	0
COc1ccc(S(=O)(=O)NCc2ccccn2)cc1	0	0	0	0	0	0
COc1ccc(CNc2ccc(Br)cc2)cc1	-	-	0	-	-	-
CC(=O)NS(=O)(=O)c1ccc(NC(=O)c2cc(-c3ccc(C)cc3)nc3ccccc23)cc1	-	0	0	0	0	?
O=C(O)C1(C(=O)O)CCN(S(=O)(=O)c2ccccc2)CC1	0[11.4 µM]	-	0	0	0[11.4 µM]	-
CC(=O)Nc1ccc(NC(=O)Cn2nc([N+](=O)[O-])c(Br)c2C)cc1	-	-	0	-	-	-
O=C(c1cccc(F)c1F)N1CCCC1	-	0	0	28.2µM	0	0
COc1ccccc1-c1cc(C(=O)N/N=C/c2sccc2C)c2ccccc2n1	0	0	0	?	0	0
Cc1cc(C)c(C#N)c(SCC(=O)OC2CCCCC2)n1	0	0	0	16µM	0	-83
O=C(COC(=O)c1ccc2ncsc2c1)Nc1ncc(Cl)cc1Cl	-	-	0	0	0	-95
COc1ccc(C(=O)N(Cc2ccc(C(C)C)cc2)C2CCS(=O)(=O)C2)cc1 (centres undefined)	-	0	-	-	-	-
NNC(=O)c1cccc(COc2ccc3c(c2)CCC3)c1	-	-	0	20µM	0	0
Cc1ccc(-n2ncc3c(=O)[nH]c(SCC(=O)N4CCCC4)nc32)cc1C	-	-	0	16µM	0	0
Cn1c(NCCO)nc2c1c(=O)n(Cc1cccc(F)c1)c(=O)n2C	-	0	-	-	-	-
O=C(OCCN1C(=O)c2cccc3c(N4CCOCC4)ccc(c23)C1=O)c1ccccc1Cl	-	-	0	0	0	?
CCOc1ccc(-n2c(N)c(C(=O)N3CCN(C)CC3)sc2=S)cc1	-	-	0	-	-	-
COc1ccc(-c2oc3ncn4nc(COc5ccc(Cl)cc5)nc4c3c2-c2ccc(OC)cc2)cc1	-	0	-	-	-	-
CCOC(=O)C1CCCN(C(=O)c2cn(CC(C)C)c(=O)c3cc(OC)c(OC)cc23)C1 (centres undefined)	-	0	0	0	0	-100
OC(c1ccccc1)c1cccnc1 (centres undefined)	-	-	0	0	0	0
O=C(O)c1cc2nc3c(c(C(F)(F)F)n2n1)CCc1ccccc1-3	0	0	0	0	0	-87
Cc1cc(=O)oc2c(CN3CCN(C)CC3)c(O)c(Cl)cc12	0[2.29 µM]	?	12.6µM	?	0	?
O=S(=O)(O)CCCc1cccc2ccccc12	0[11.4 µM]	-	0	0	0[11.4 µM]	-
COC(=O)C(Cc1c[nH]c2ccccc12)NC(=O)c1cc(-c2ccc(OC)c(OC)c2)oc1C (centres undefined)	-	0	0	32µM	0	0
SMILES	ALOX15B inhib	IMPase cell inh	IMPase Li cell	HPGD block	12-hLO inh	PNC assembly inh
CC(N=Cc1cccc(O)c1O)c1ccccc1 (centres undefined)	?	0	0	2.8µM	?	0
COc1ccc(-c2noc(CCC(=O)NCCN(C)Cc3ccccc3)n2)cc1	0	0	0	15.8µM	0	0
Cc1cnc(CNc2ncncc2-c2ccoc2)cn1	0	-	0	-	-	-
O=C(CCCn1c(=S)[nH]c2ccc(Br)cc2c1=O)NCC1CCCO1 (centres undefined)	0	0	0	7.08µM	0	0
Cn1c(=O)c2c(nc(N/N=C\c3ccccc3C(=O)O)n2C)n(C)c1=O	0[11.4 µM]	-	0	0	0[11.4 µM]	-
C1CCCC1	0	-	0	0	0	-
